Rows were chosen to be rich in hits. Some 2.9% of all compounds tested hit in one or more screens of this group.
PAFAH1B3 FP inh: PAFAH1B3 enzyme inhibitors, primary screen, biochemical, fluorescence polarization, human; inhibition, % at 3.39 µM; actives 0.28% (n = 340,000); AID 492972, 2010; Platelet-activating factor acetylhydrolase IB subunit alpha1 (Homo sapiens), Q15102; recombinant PAFAH1B3, FP-rhodamine probe;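 active = inhibition above the screen-wide average of all tested compounds plus 3 SD, cut at about 25% in these data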
PME-1 inh: PME-1 inhibitors via competitive probe labeling, primary screen, biochemical, fluorescence polarization, FP-Rh probe, HTS. Protein phosphatase methylesterase 1 (Homo sapiens), Q9Y570. recombinant PME-1. inhibition, % at 5.9 µM. actives 0.53% (n = 320,000);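 active = inhibition above the campaign mean of all compounds plus 3 SD, cut at about 26% in these data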;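 note: competitive labeling of PME-1 active site by serine hydrolase directed probe; inhibitors block probe labeling so polarization falls and inhibition rises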
PAFAH2 FP inh: PAFAH2 enzyme inhibitors, primary screen, biochemical, fluorescence polarization, human | Platelet-activating factor acetylhydrolase 2, cytoplasmic (Homo sapiens), Q99487 | recombinant PAFAH2, FP-rhodamine activity probe | inhibition, % at 3.39 µM | actives 0.99% (n = 340,000) | AID 492956, 2010;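 active = inhibition above the mean over all tested compounds plus 3 SD, cut at about 30% in these data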;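 note: inhibitors block probe labeling of enzyme so polarization drops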
Fam108B counter: mouse Fam108B serine hydrolase inhibitors, primary screen, counter-screen for RBBP9 inhibitor project, biochemical, fluorescence polarization; recombinant Fam108B, FP-Rh probe fluorescence polarization; actives 0.33% (n = 300,000); inhibition, % at 9.51 µM; AID 1947, 2009;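 active = inhibition above the screen mean inhibition plus 3 SD, computed separately per campaign, cut at about 18% in these data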;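 note: inhibitors lower polarization as less probe binds the enzyme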
pPAFAH inh: pPAFAH enzyme inhibitors, primary screen, biochemical, fluorescence polarization, human; recombinant pPAFAH, FP-rhodamine probe fluorescence polarization; Platelet-activating factor acetylhydrolase (Homo sapiens), Q13093; inhibition, % at 3.39 µM; actives 1.5% (n = 330,000);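 active = inhibition above the mean inhibition across the screen plus 3 SD, cut at about 25% in these data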;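 note: inhibitors block binding of the rhodamine activity-based probe so polarization drops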
Target sequence (Q13093 whole entry, looked up): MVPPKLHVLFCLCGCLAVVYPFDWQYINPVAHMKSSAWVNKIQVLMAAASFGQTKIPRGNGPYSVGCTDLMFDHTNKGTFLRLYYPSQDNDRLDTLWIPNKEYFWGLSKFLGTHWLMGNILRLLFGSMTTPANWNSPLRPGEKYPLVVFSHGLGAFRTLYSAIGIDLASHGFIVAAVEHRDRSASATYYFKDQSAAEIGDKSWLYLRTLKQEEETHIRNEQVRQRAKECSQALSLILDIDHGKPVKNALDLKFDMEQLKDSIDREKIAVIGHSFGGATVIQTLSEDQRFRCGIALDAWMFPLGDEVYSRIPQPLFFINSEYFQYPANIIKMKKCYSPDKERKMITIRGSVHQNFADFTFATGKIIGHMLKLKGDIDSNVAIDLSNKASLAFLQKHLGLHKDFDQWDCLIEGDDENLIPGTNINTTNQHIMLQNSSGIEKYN
PAFAH1B2 FP inh: PAFAH1B2 enzyme inhibitors, primary screen, biochemical, fluorescence polarization, human. inhibition, % at 3.39 µM. recombinant PAFAH1B2, FP-rhodamine activity probe. Platelet-activating factor acetylhydrolase IB subunit alpha2 (Homo sapiens), P68402. actives 1.2% (n = 340,000);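 active = inhibition above the mean of all tested compounds plus 3 SD, cut at about 24% in these data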
PAFAH2 FP conf: PAFAH2 enzyme inhibitors, confirmation, biochemical, fluorescence polarization, human; shares compounds with PAFAH2 FP inh; recombinant PAFAH2, FP-rhodamine activity probe; inhibition, % at 3.39 µM; actives 65% (n = 2,300); AID 493030, 2011;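 active = mean inhibition over three repeats above a set limit taken from the earlier primary screen, cut at about 30% in these data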;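 note: inhibitor blocks binding of rhodamine activity probe so polarization falls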
Hits are given with their value; n = inactive; x = not tested or not shown.

SMILES | PAFAH1B3 FP inh | PME-1 inh | PAFAH2 FP inh | Fam108B counter | pPAFAH inh | PAFAH1B2 FP inh | PAFAH2 FP conf
COc1ccc(C(=O)OCC(=O)NC2CC2)cc1S(=O)(=O)N1CCOCC1 | n | n | 52 | n | n | n | 39
O=C(COC(=O)/C=C/c1ccc(S(=O)(=O)N2CCOCC2)cc1)Nc1ccc(F)c(F)c1F | n | x | 33 | x | n | n | 34
COc1ccc(C(=O)OCC(=O)Nc2cc(C)on2)c(OC)c1OC | n | n | 68 | n | n | n | 65
O=C(O)c1cc(NN=Nc2cccc(S(=O)(=O)O)c2)cc([N+](=O)[O-])c1 | n | n | n | n | n | n | x
O=c1/c(=C/c2ccccn2)sc2nc3ccccc3n12 | n | n | n | n | n | n | x
O=C(Nc1ccccc1C(=O)NCCc1ccccc1)c1cnccn1 | n | n | 32 | n | n | n | n
O=[N+]([O-])c1ccc(N=NNc2ccccc2)cc1 | n | n | n | n | n | n | x
CC(C)(C)c1ccc(OC(=O)N2CCOCC2)cc1 | n | n | 30 | n | n | n | 38
Cc1nn(-c2ccccc2)c(C)c1/C=C/C(=O)OCC(=O)Nc1ncc(Cl)cc1Cl | n | n | 49 | n | n | n | 55
CCOC(=O)c1[nH]c2ccc(Br)cc2c1NC(=O)CCN1CCCC(C)(C)C1 | n | n | n | n | n | n | x
Cc1ccn2c(C(=O)NN=C3CCN(C)CC3)c(C)nc2c1 | n | n | n | n | n | n | x
Cc1sc(N)c(C(=O)c2ccccc2Cl)c1C | n | n | n | n | n | n | x
CC(/C=C1\N=C(SCc2ccccc2Cl)SC1=O)=C\c1ccccc1 | n | n | 46 | n | n | n | 45
Cc1ccc(NC(=O)[C@@]2(CC(=O)O)CC(/C=C/c3ccccc3)=NO2)c(C)c1 | n | n | n | n | n | n | x
O=C(c1cc2c(s1)CCCC2)n1cccn1 | n | n | 63 | n | n | n | 55
Cc1ccc(N=Cc2c(O)c3ccccc3oc2=O)cc1F | n | n | n | n | n | n | x
CCn1c(CNc2ccc(Cl)cc2)nnc1SCc1ccc(C)cc1 | n | n | n | n | n | n | x
O=C(COC(=O)/C=C/c1ccco1)Nc1ncc(C(F)(F)F)cc1Cl | n | n | n | n | n | n | x
COc1ccccc1CNC(=O)COC(=O)/C=C/c1ccc2c(c1)OCO2 | n | x | 39 | x | n | n | 43
O=C(COC(=O)c1ccc(F)cc1F)Nc1cccc(S(=O)(=O)N2CCOCC2)c1 | n | x | 34 | x | x | n | 35
CC(C)(C)c1ccc(C(=O)OCC(=O)NC2CC2)cc1 | n | x | 73 | x | x | n | 66
CC1CCc2c(sc3nc(CSc4nnnn4C)[nH]c(=O)c23)C1 (stereo not given) | n | n | n | n | n | n | x
COc1cc(C(=O)OCC(=O)Nc2ccc(C(C)=O)cc2)ccc1OCC(=O)N1CCOCC1 | n | n | 60.9 | n | n | n | 58.1
CC(=O)c1c(C)[nH]c(C(=O)OCC(=O)Nc2ccc3c(c2)OCCO3)c1C | n | x | 35 | x | n | n | n
COc1ccc(/C=C/C(=O)OCC(=O)Nc2ccc(C)cc2)cc1S(=O)(=O)N1CCOCC1 | n | n | 71 | n | n | n | 73
COc1ccc(NC(=O)N2CCN(C(=O)c3ccco3)CC2)c(OC)c1 | n | n | n | n | n | n | x
Cc1cc2cc(CNC(=O)c3ccc(S(=O)(=O)N4CCCC4)cc3)ccc2n1C | n | n | n | n | n | n | x
NC(=S)n1[nH]c(-c2ccc([N+](=O)[O-])cc2)c(N=Nc2cccc(Cl)c2)c1=O | n | x | 36 | x | x | n | n
CSC[C@H](NC(=O)COc1cc2c(c3oc(=O)cc(C)c13)CCC(C)(C)O2)C(=O)O | n | n | n | n | n | n | x
COC(=O)c1ccccc1NC(=O)C(=O)NCC1CCCO1 (stereo not given) | n | n | n | n | n | n | x

Source: PubChem
